“And” between values parts separate entries of the source, which are not always exact repeats. Identical values can stand only once.
Columns and labels:
Type in all cases: functional
[1] = target: Solute carrier family 2, facilitated glucose transporter member 1 (Homo sapiens) (UniProt P11166); assay: ST_JUDE_LEISH: Cytotoxicity at 2uM final concentration against transgenic Leishmania Mexicana promastigotes LmGLUT1 that are glucose transport deficient and complemented with the human glucose transporter GLUT1. Activity is measured by DNA content using SYBR green in vitro
[2] = target: Hexose transporter 1 (Plasmodium falciparum) (UniProt O97467); assay: ST_JUDE_LEISH: Cytotoxicity at 2uM final concentration against transgenic Leishmania Mexicana promastigotes LmPfHT that are glucose transport deficient and complemented with the Plasmodium falciparum hexose transporter. Activity is measured by DNA content using SYBR green in vitro
[3] = target: Glucose transporter (Leishmania mexicana) (UniProt O61059); assay: ST_JUDE_LEISH: Cytotoxicity at 2uM final concentration against transgenic Leishmania Mexicana promastigotes LmGT2 that are glucose transport deficient and complemented with the L. Mexicana glucose transporter 2. Activity is measured by DNA content using SYBR green in vitro

Chain of Solute carrier family 2, facilitated glucose transporter member 1 (Homo sapiens) (P11166 whole entry): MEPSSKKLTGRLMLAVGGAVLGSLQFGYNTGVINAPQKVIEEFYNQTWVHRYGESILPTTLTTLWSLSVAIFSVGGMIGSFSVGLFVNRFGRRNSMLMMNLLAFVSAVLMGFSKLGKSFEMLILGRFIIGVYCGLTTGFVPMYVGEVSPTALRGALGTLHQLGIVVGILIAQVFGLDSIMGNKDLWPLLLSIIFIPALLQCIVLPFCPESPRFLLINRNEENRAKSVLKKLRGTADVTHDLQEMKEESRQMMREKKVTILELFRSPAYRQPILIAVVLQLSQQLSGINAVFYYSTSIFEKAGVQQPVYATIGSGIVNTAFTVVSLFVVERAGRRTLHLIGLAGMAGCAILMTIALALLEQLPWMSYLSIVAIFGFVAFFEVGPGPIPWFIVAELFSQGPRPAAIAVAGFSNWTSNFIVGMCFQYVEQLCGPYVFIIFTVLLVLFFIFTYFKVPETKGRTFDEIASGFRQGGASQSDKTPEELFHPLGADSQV

Compound	inhibition [1]	inhibition [2]	inhibition [3]
Cc1[nH]c(C)c(-c2ccc(/C=C/c3ccccn3)cc2)c(=O)c1Cl	4.28%	4.49%	5.12%
CS(=O)(=O)CCNCc1cccc(-c2cc3nccc(Nc4ccc(Oc5ccccc5)cc4)c3cc2Cl)c1	-1.75%	0.05%	-0.97%
Oc1ccc2c(CNCCc3ccccc3)c(O)ccc2c1CNCCc1ccccc1	8.01%	6.13%	6.71%
COc1ccc(-c2cccc(NC(=O)c3ccc(F)cc3)c2)cc1CN1CCCN(C)CC1	11.2%	9.38%	7.43%
Cc1sc(C)c(C(F)(F)F)c1CNCCCNc1cc(=O)c2ccccc2[nH]1	4.01%	4.67%	4.27%
O=C(NCc1cccc(C(F)(F)F)c1)C1CCCN(C(=O)c2ccc(O)c(-c3ccc(Cl)c(Cl)c3)c2)C1 (stereo not drawn)	3.46%	2.95%	3.95%
O=C(NCC1CCC(C(=O)NC2CCCc3ccccc32)CC1)c1ccc(O)c(-c2ccc(Cl)c(Cl)c2)c1 (stereo not drawn)	3.42%	2.81%	4.27%
O=C(/C=C/c1ccc(Cl)c(Cl)c1)N1CCC(CCCN2CCC(c3c[nH]c4ccc(O)cc34)CC2)CC1	25.3%	17.4%	14%
Cc1cccc2nc(-c3ccc(-c4ccc(CNCc5cccc(N)c5)cc4)cc3)[nH]c12	24.1%	30.9%	14.9%
N#Cc1cccc(COC(=O)C2=C(COc3ccccc3Cl)NC(=O)NC2c2c[nH]c3cnccc23)c1 (stereo not drawn)	9.04%	6.63%	6.83%
CCOc1ccc2[nH]c(C)cc(=NN=Cc3ccccc3F)c2c1	4%	4.47%	3.86%
CCCCN(Cc1cccc(C(F)(F)F)c1Cl)c1ccc(C(O)(C(F)(F)F)C(F)(F)F)cc1	7.39%	6.7%	6.39%
COc1cccc2c1CCN(CCN1CCC(NC(=O)c3ccc(-c4cccc(Cl)c4Cl)cc3)CC1)C2	6.67%	6.1%	5.27%
CN1CCC(N2CCN(Cc3ccc(-c4ccc(-c5nc6cc(F)ccc6[nH]5)s4)cc3)CC2)CC1	2.75%	2.55%	-0.25%
CC1(C)N=C(N)N=C(N)N1OCc1cc2ccccc2cc1CON1C(N)=NC(N)=NC1(C)C	1.9%	1.86%	0.5%
CC(C)(C)c1cc(C(=O)N2CCN(c3ncccc3C(F)(F)F)CC2)n(Cc2ccccc2)n1	5.66%	6.48%	4.37%
CCOC(=O)c1ccc(NC(=O)c2ccccc2C(=O)O)cc1	0.53%	1.23%	-0.02%
CCO[C@H]1CN[C@H](C#Cc2cc3c(Nc4ccc(OCc5cccc(F)c5)c(Cl)c4)ncnc3s2)C1	0.74%	3.65%	3.03%
CC(C)CCNC(=N)Nc1ccc(OCCCOc2ccc(NC(=N)NCCC(C)C)cc2)cc1	0.62%	-1.4%	-0.91%
Nc1ccc(-c2cnc3[nH]cc(-c4ccc(C(=O)O)cc4)c3c2)cn1	-0.33%	0.34%	1.27%
CCOC(=O)C(C#N)NC(=O)C=Cc1ccccc1 (stereo not drawn)	7.73%	6.93%	5.14%
Cc1[nH]c(C)c(-c2cc3ccccc3o2)c(=O)c1Cl	0.9%	1.79%	0.5%
CC(=O)NCC(=O)NC1=NC(=N)N(OCc2ccc3ccccc3c2)C(C)(C)N1	2.26%	1.66%	0.35%
Cc1cccc2nc(-c3ccc(-c4ccc(CN5CCN(CCN6CCOCC6)CC5)cc4)cc3)[nH]c12	6.69%	8.97%	-1.08%

Compound	inhibition [1]	inhibition [2]	inhibition [3]
O=C(NC1CC1)c1ccc(N2CCC(Cc3ccccc3)CC2)c([N+](=O)[O-])c1	0.6%	0.86%	3.45%
C[C@H](Cc1ccc(C[C@@H](C)NC[C@H](O)c2cccc(Cl)c2)cc1)NC[C@H](O)COc1ccccc1	1.99%	1.95%	3.59%
N#Cc1cccc(NC(=O)Nc2ccc3c(c2)CCN(C2CCC2)CC3)c1	5.45%	4.43%	4.94%
CCCC(C)NC(=O)[C@H](CC1CCCCC1)NC(=O)c1ccc(O)c(-c2cccc(C(F)(F)F)c2)c1 (stereo partly drawn)	-1.37%	3.47%	0.42%
CN1CCc2cc(I)c(O)cc2C1Cc1ccccc1Cl (stereo not drawn)	1.98%	3.88%	2.59%
Cc1cc(Oc2ccc(-n3ccnc3)cc2)nc(N2CCN(CCCN3CCCC3)CC2)n1	4%	5.53%	2.69%
CCN(CCCN1CCCC1)c1cc(C)nc(Nc2ccc(Cl)cc2)n1	1.46%	1.37%	-0.13%
O=C(Nc1ccc(OC2CCN(Cc3ccsc3)C2)c(Cl)c1)c1cccs1 (stereo not drawn)	2.98%	3.61%	2.52%
O=C(CSc1nnc(O)n1Cc1ccccc1)Nc1ccccc1-c1ccccc1	5.26%	6.12%	5.02%
CCN(CCNc1nc(NCCc2cnc[nH]2)nc(N(CCC#N)Cc2ccccc2)n1)c1cccc(C)c1	12.1%	12.8%	6.78%
CN1CCN(CCCN(Cc2ccc(-c3cccc(CNCc4ccc5c(c4)OCO5)c3)cc2)C(=O)Nc2ccccc2)CC1	4.2%	4.92%	4.03%
O=C1Nc2cccc3c2C1(CCCCN1CCC(c2cc4ccncc4[nH]2)CC1)CCC3 (stereo not drawn)	-0.19% and 8.55%	0.01% and 8.94%	-0.84% and 8.48%
Cc1cc(C)nc(-n2[nH]c(C)c(Cc3ccc(C(C)(C)C)cc3)c2=O)n1	4.87%	5.45%	2.9%
Cc1cc(N[C@@H](CC(C)C)C(=O)NC2CCCC2)nc(NCC2CCCCC2)n1	3.95%	3.89%	0.25%
Nc1ncc(-c2cccc(CCN3CCOCC3)c2)cc1-c1nc2cc(Br)ccc2[nH]1	14%	9.95%	11.8%
COc1cccc(-c2cc(C(=O)Nc3cc(Oc4ccc(O)cc4)cc([N+](=O)[O-])c3)on2)c1	9.09%	8.76%	3.98%
O=C(C=Cc1ccc(Cl)c(Cl)c1)NCCCCCN1CCCC(CCCNC(=O)/C=C/c2ccccc2)C1 (stereo not drawn)	3.2%	3.05%	3.82%
CCCN(CC1CC1)c1nc(C)nc2c(-c3ccccc3)cc(C)cc12	12.7%	16.2%	10.1%
Cc1cccc2nc(-c3cccc(-c4cccc(CN5CCC(CO)CC5)c4)c3)[nH]c12	9.53%	8.91%	8.87%
CCC(C)(C)c1ccc(N2C(N)=NC(N)=NC2(C)C)cc1	-2.05%	-1.28%	-2.78%
O=C(Nc1cccc(-c2nn3ncccc3c2-c2ccnc(Nc3ccccc3)n2)c1)c1c(F)cccc1F	3.26%	11%	2.04%
Cc1cnc2ccc(NS(=O)(=O)c3sc4ccc(Cl)cc4c3C)cc2c1N1CCNCC1	3.23%	4.04%	-0.02%
CN1CCN(Cc2ccc(-c3ccc4c(Nc5cc(O)c(Cl)cc5F)ccnc4c3)o2)CC1	7.47%	4.6%	4.5%
COc1ccc(N(c2nc(-c3cc(Cl)ccc3Cl)cs2)C2CCNC2)cc1 (stereo not drawn)	4.89%	4.65%	1.24%

Compound	inhibition [1]	inhibition [2]	inhibition [3]
CN1CCCC(CN2CCN(Cc3ccc(-c4ccc(-c5nc6ccccc6[nH]5)cc4)cc3)CC2)C1 (stereo not drawn)	13%	15.9%	7.8%
CC(C)CNCc1cccc(-c2cccc(CNC3CCN(Cc4ccccc4)CC3)c2)c1	1.93%	2.58%	1.83%
c1ccc2c(c1)CN(Cc1ccsc1)CC1(CCN(Cc3c[nH]c4cnccc34)CC1)O2	4.5%	3.19%	6.86%
Oc1ccccc1CNC1CCCCC1NCc1ccccc1O (stereo not drawn)	7.77%	9.96%	4.48%
COc1cc2nc(N3CCC(CNC(=O)c4ccc(-c5ccc(C(=O)N(C)C)cc5O)cc4)CC3)nc(N)c2cc1OC	0.58%	1.14%	-1.24%
COCCNCc1cccc(-c2ccc3c(Nc4ccc(Oc5cccnc5)cc4)ccnc3c2)c1	1.93%	2.56%	2.93%
CC(C)(C)CNCC(C)(C)c1nc(-c2ccc(Cl)c(O)c2)c(-c2ccncc2)[nH]1	-1.13%	0%	-1.37%
CCn1c(-c2nonc2N)nc2c(-c3cccc(NC(=O)Nc4ccc(C#N)cc4)c3)ncc(OCCCN)c21	1.92%	-0.33%	2.67%
Cc1[nH]c2ccc(-c3ccc(N(C)C)cc3)cc2c(=O)c1Cl	2.49%	3.7%	2.73%
COc1ccc(-c2ccc(CNCc3ccc(F)cc3)cc2)cc1S(=O)(=O)NCCN1CCCC1	0.67%	1.06%	3.23%
CC(C)CCN1CCC(Oc2cccc(NC(=O)c3ccc(C(F)(F)F)cc3)c2)CC1	1.54%	-0.13%	1.09%
CC(=O)Nc1ccc(OCCCN(Cc2ccccc2C(F)(F)F)c2ccc(C(F)(F)F)c(C#N)c2)c(Cl)c1	6.79%	5.68%	1.94%
COc1ccc(NC(=O)/C=C/c2ccccc2Cl)cc1OCCN1CCC(N(C)C)CC1	2.23%	1.6%	1.83%
CC(O)C1CCCCN1C(=O)c1cccc(-c2cccc(-c3nc4cc(C(F)(F)F)ccc4[nH]3)c2)c1 (stereo not drawn)	-0.23%	1.12%	-0.12%
CCOC(=O)CN(c1ccc(Br)cc1OCCOc1cc(Br)ccc1N(CC(=O)OCC)C(C)C(=O)OCC)C(C)C(=O)OCC (stereo not drawn)	1.16%	-0.2%	1.37%
CC(C)CNCc1cccc(-c2ccc(CNc3ccc(C(=O)c4ccccc4)cc3)cc2)c1	1.27%	0.62%	-1.03%
CC(=O)Nc1nnc(SCc2c(C)cc(C(C)(C)C)cc2C)s1	0.82%	-2.97%	1.06%
CN(C(=O)NCCc1ccccc1)C1CCN(CCCCCNC(=O)/C=C/c2ccc(Cl)c(Cl)c2)CC1	14.9%	12%	12.4%
O=[N+]([O-])c1cccc(Nc2nccc(-c3cnn4ncccc34)n2)c1	83%	85.4%	79.9%
Cc1cc(=O)c(-c2ccc(Oc3ccc(Cl)cc3Cl)cc2)c(C)[nH]1	2.15%	3.32%	1.9%
COc1cccc2cc(C(=O)N[C@@H](CC(C)C)C(=O)N[C@H](/C=N/N(C)C(=O)OC(C)(C)C)CC(=O)OC(C)(C)C)oc12	2.84%	3.79%	3.79%
Cc1ccc(-c2nnc3c4ccccc4c(C)nn23)cc1S(=O)(=O)N1CCN(CCO)CC1	0.38%	0.96%	-0.93%
CN1CCN(CC(=O)Nc2ccc(-c3ccc(-c4nc5ccccc5[nH]4)s3)cc2)CC1	1.26%	3.57%	2.3%
